The source of these data is PubChem BioAssay (Tox21).

SMILES strings stand for the structures. Inconclusive results are not listed. Entries that show only a call come without a potency. Activity calls are given as the source filed them. Calls follow the shape of the full dose curve.

The nature of this assay: qHTS assay to identify small molecule agonists of the progesterone receptor (PR) signaling pathway - cell viability counter screen (AID 1346799). Also: nearly all actives have a fitted effect of over 45% in size. The following applies: PR-UAS-bla HEK293T viability, CellTiter-Glo luminescence, 16 h; series mostly up to 92.4 µM. From the text: National Center for Advancing Translational Sciences [NCATS]
NIH Chemical Genomics Center [NCGC]
U.S. Environmental Protection Agency [EPA]
National Institutes of Environmental Health Sciences [NIEHS]
National Toxicology Program [NTP]
U.S. Food and Drug Administration [FDA]
Progesterone receptor (PR), a nuclear hormone receptor, plays an important role in development, metabolic homeostasis and reproduction. It is activated by the steroid hormone progesterone. Endocrine disrupting chemicals (EDCs) and their interactions with steroid hormone receptors like PR causes disruption of normal endocrine function. To identify the compounds that stimulate PR signaling, a PR-UAS-bla GripTite cell line i.e. PR-UAS-bla HEK293T (Invitrogen, Carlsbad, CA, USA) containing a beta-lactamase reporter gene under the control of an UAS response element was used to screen Tox21 10K compound library. The cytotoxicity of the Tox21 compound library against the PR-bla cell line was tested in parallel by measuring the cell viability using CellTiter-Glo assay in the same wells.
Tox21 Assay Protocol Summary:
PR-UAS-bla HEK293T cells were dispensed at 3,000 cells/5 uL of assay medium containing 2% charcoal stripped FBS per well into black wall/clear-bottom 1536-well plates using a Multidrop Combi (ThermoFisher Scientific, Waltham, MA) dispenser. After the assay plates were incubated at a 37C and 5% CO2 for 6 hr, 23 nL of compounds dissolved in DMSO, positive controls or DMSO only was transferred to the assay plate by a Pintool station (Kalypsys, San Diego, CA). The plates were incubated at 37C and 5% CO2 for 16 hr. Then 1 uL of LiveBLAzer B/G FRET substrate was added using a Flying Reagent Dispenser (FRD, Aurora Discovery, San Diego, CA), the plates were incubated at room temperature for 2 hours, and fluorescence intensity was measured by an Envision plate reader (PerkinElmer, Shelton, CT). For cell viability readout that measures cytotoxicity, 4 uL/well of CellTiter-Glo reagent was added into the assay plates using a FRD. After 30 min incubation at room temperature, the luminescence intensity in the plates was measured using a ViewLux (PerkinElmer) plate reader.
For `O=C(CCCl)NCc1ccccc1`, the Potency result was “inactive”. Take `CCN(CC)CCOc1ccc(Cc2ccccc2)cc1`: the Potency entry was “inactive”. Next, `O=C1CCCc2ccccc21`: “inactive”; `CCN(O)CC`: “inactive”; `NCCC(O)(P(=O)(O)O)P(=O)(O)O`: “inactive”.

Turning to `Cc1ccc(C)c(N)c1`, the Potency entry is “inactive”. As for `Cc1cccc(C)c1NC(=O)CN1CCCCCC1`, the Potency result is “inactive”. As to `CCCS(=O)c1ccc2nc(NC(=O)OC)[nH]c2c1` (stereo not given), the Potency result is “inactive”.

Regarding `CC(=O)N(CC(O)CN(C(C)=O)c1c(I)c(C(=O)NCC(O)CO)c(I)c(C(=O)NCC(O)CO)c1I)c1c(I)c(C(=O)NCC(O)CO)c(I)c(C(=O)NCC(O)CO)c1I` (stereo not given), the Potency entry is “inactive”. Consider `CCN(CC)CC1CCCCN1CC(=O)N1c2ccccc2C(=O)Nc2cccnc21` (stereo not given), for which the Potency entry is “inactive”.

Turning to `CS(=O)(=O)c1ccc([C@@H](O)[C@@H](CF)NC(=O)C(Cl)Cl)cc1`, the Potency result was “inactive”. For the compound `O=Cc1ccc(F)c(Br)c1`, the Potency entry is “inactive”. The value for `NCCCN1CCN(CCCN)CC1` was “inactive”. On to `CCOC(=O)c1ccccc1O`, for which the Potency result is “inactive”. Consider `CCN[C@H]1CN(CCCOC)S(=O)(=O)c2sc(S(N)(=O)=O)cc21`, for which the Potency entry was “inactive”. Regarding `C1CSCCS1`, the Potency entry is “inactive”.

As to `CC1=NN(c2cc(Cl)c(S(=O)(=O)O)cc2Cl)C(=O)C1N=Nc1ccc(S(=O)(=O)O)cc1` (stereo not given), the Potency result was “inactive”.

For the compound `CCOC(=O)C1CC(=O)C(=C(O)C2CC2)C(=O)C1` (stereo not given), the Potency result was “inactive”. The value for `COc1ccc2nc(NC(=O)Nc3ccccc3)sc2c1` was “inactive”; that for `CC(C)(C)c1ccc(OC(=O)c2ccccc2O)cc1` was “inactive”; that for `CCCCNc1ccc(C(=O)OCCN(CC)CC)cc1` was “inactive”. For the compound `CCCNC(C)(C)COC(=O)c1ccccc1`, the Potency result was “inactive”. `Cc1cn([C@@H]2O[C@H](CO)[C@@H](O)[C@@H]2F)c(=O)[nH]c1=O`: the Potency result is “inactive”. As to `CC(C)O`, the Potency entry was “inactive”. On to `C=CCCC=C`, for which the Potency entry is “inactive”.

Turning to `c1ccc(CN(CC2=NCCN2)c2ccccc2)cc1`, the Potency entry was “inactive”.

On to `CC(=O)N[C@@H](CC(C)C)C(=O)O`, for which the Potency entry is “inactive”. Take `FC(F)(F)C(Cl)(Cl)Cl`: the Potency entry is “inactive”. `O=Cc1ccc(O)c(O)c1O`: the Potency result is “inactive”. On to `COc1ccc(S(=O)(=O)Nc2nnc(CC(C)C)s2)cc1`, for which the Potency result was “inactive”. For `CC(C)=CCCC(C)CCOC=O` (stereo not given), the Potency entry is “inactive”. For `CN(CCCN1c2ccccc2CCc2ccccc21)CC(=O)c1ccc(Cl)cc1`, the Potency result is “inactive”.

On to `CC(C)OC(C)C`, for which the Potency result is “inactive”. `CCOC(=O)CS`: the Potency entry is “inactive”. As for `C=C(C)C(=O)OCCOP(=O)(O)O`, the Potency result was “inactive”.

For `OCCN(CCO)CCN(CCO)CCO`, the Potency result is “inactive”. The value for `CCOc1ccc(NS(=O)(=O)c2ccc(N)cc2)nn1` was “inactive”. The value for `CCCCNc1cc(C(=O)O)cc(S(N)(=O)=O)c1Oc1ccccc1` was “inactive”. Take `O=C1Nc2ccc([N+](=O)[O-])cc2C1=O`: the Potency result was “inactive”. As to `COC(=O)c1ccc(OC)cc1`, the Potency entry was “inactive”.
